# Reference: PubChem BioAssay (NCATS)
# Records with an inconclusive call do not appear. Where a call stands in place of a potency, no number is given. Activity calls are given as the source filed them. The call rests on the fitted dose curve.
# Molecular target: Atrial natriuretic peptide receptor 1 (Homo sapiens) (UniProt P16066)
# Experiment: Natriuretic polypeptide receptor (hNpr1) antagonism - Pilot screen (AID 1347049)
# Settings: hNpr1 cells, antagonist mode cGMP read-out; series mostly up to 57.5 µM
# Experimental: In order to identify small molecular compounds that inhibit the hNpr1 receptor we developed a high-throughput assay to measure inhibition of the guanylate cyclase activity of the receptor. cGMP production was measured using a circular permutated Firefly luciferase (FLuc) enzyme functionally linked to the cGMP binding domain of human phosphodiesterase 5 (GloSensor technology pGS-40F, (Fan, F. et al. 2008). The cGMP-sensor was expressed in human embryonic kidney 293 (HEK-293) cells and FLuc activity was measured after stimulation with hNrp agonist peptide. hNrp agonists activates the receptor's associated guanylyl cyclase (GC) domain producing cGMP which then binds to the GloSensor resulting in FLuc activation, the enzymatic activity of which can be measured as bioluminescence with addition of luciferin substrate.
# F. Fan, B. F. Binkowski, B. L. Butler, P. F. Stecha, M. K. Lewis, K. V. Wood, Novel genetically encoded biosensors using firefly luciferase. ACS Chem Biol 3, 346-351 (2008).
# This assay was initially piloted by testing with a small diversity library of compounds with known pharmacological activity.
# PROTOCOL TABLES (as described by Inglese J, Shamu CE and Guy RK. 2007)
# SEQUENCE No. (e.g., 1, 2, 3, etc.); […] (e.g., Cells, Incubation, Reagent, etc.); VALUE and DESCRIPTION.
# 1. Cells. Seed 1500 HEK293 cGMP-sensor cells expressing hNpr1 per well in 4uL into Greiner 1536-well white/solid bottom high base, tissue culture-treated plates.
# 2. Incubation. Incubate plated cells at 37C in 5% CO2, 95% RH overnight.
# 3. Reagent. Add 1uL per well GloSensor reagent from Promega (2% final concentration) or CO2 independent media vehicle control to respective columns of Greiner 1536-well plates.
# 4. Incubation. Incubate plated cells at room temperature for 2 h, protect from light.
# 5. Compounds. Library compounds and A-71915 control added at 23 nL per well, transferred by Pin Tool.
# 6. Incubation. Incubate plated cells for 30 min. at room temperature, protect from light.
# 7. Detector. GloSensor baseline pre-read luminescence measured using CCD-based camera (Viewlux).
# 8. Compound. Add 1uL of hNppA peptide to 0.1 nM final concentration to stimulate hNpr1 or CO2 independent media as vehicle control.
# 9. Incubation. Incubate treated cells at room temperature for 20 min., protect from light.
# 10. Detector. GloSensor post-hNppA luminescence measured using CCD-based camera (Viewlux).
# NOTES (numbers refer to Sequence numbers above)
# 1. HEK293 cells expressing hNpr1 and GIP/pGS-40F grown to 85-95% confluence (48-72 h) in T175 culture flasks (CO2 independent media supplemented with 10% FBS, 1% Pen/Strep antibiotics and 1 ug/mL puromycin). Trypsinize and harvest cells from T175 culture flasks and filter through 40 um cell strainer. Cells counted with Invitrogen Countess (30,000,000 - 50,000,000 cells/flask). Cells diluted to a final concentration of 375 cells/uL in CO2 independent media and a Millipore multidrop used to dispense 1500 cells per well (4uL/well) into 9 x 1536-well Greiner White/Solid bottom, high base tissue-culture treated (TC) plates and one Aurora 1536-well Black/Clear bottom, low base, TC plate (for visual inspection of cell health throughout the duration of the assay).
# 2. Cells incubated overnight at ambient temperature, 24 h. at 37C in 95% RH incubator protected from light, covered with metal lid with gas-exchange holes.
# 3. Prepare GloSensor Reagent (Promega): Reconstitute GloSensor luciferase substrate by adding 8.2mL Hepes buffer to 250mg substrate, mix well, protect from light and stored at -80C. Prepare a fresh 12% GloSensor solution in CO2 independent supplemented plating media (see above). Mix well and store at ambient temperature, protected from light. 1uL 12% GloSensor Luciferase Reagent added (2% final concentration) to respective columns of 9 x 1536-well Greiner plate with BioRaptr, 1uL CO2 independent plating media added to respective columns as vehicle control with BioRaptr.
# 4. […]
# Potency means the concentration at half of the fitted maximal effect.
# Atrial natriuretic peptide receptor 1 (Homo sapiens), sequence (P16066 whole entry, looked up): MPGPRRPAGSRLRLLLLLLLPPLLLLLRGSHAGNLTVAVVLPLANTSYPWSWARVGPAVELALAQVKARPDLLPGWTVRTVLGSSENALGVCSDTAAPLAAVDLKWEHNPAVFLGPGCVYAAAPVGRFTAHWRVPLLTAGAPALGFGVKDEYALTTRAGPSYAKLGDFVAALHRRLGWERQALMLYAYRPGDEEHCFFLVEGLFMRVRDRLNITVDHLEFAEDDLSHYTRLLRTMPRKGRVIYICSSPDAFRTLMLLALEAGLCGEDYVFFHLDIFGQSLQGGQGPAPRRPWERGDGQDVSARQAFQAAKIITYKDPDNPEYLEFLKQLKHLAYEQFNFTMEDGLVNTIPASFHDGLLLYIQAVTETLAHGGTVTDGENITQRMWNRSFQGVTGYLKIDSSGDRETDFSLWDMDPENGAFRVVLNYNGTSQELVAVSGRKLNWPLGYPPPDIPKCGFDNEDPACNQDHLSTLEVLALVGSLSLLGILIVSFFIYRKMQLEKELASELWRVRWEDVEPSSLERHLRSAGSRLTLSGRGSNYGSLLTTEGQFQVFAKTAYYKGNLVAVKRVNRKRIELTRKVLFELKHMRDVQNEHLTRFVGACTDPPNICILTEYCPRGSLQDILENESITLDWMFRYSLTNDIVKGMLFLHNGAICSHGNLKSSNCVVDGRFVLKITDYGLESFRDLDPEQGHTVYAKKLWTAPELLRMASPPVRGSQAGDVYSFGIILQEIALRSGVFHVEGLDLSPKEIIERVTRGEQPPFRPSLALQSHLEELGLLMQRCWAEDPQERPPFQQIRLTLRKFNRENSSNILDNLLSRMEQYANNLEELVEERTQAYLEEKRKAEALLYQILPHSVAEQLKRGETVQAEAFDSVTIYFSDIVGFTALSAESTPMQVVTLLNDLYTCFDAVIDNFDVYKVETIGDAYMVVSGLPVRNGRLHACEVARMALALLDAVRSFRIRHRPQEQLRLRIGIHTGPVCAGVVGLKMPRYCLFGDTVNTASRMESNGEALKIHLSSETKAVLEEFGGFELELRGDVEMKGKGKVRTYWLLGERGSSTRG
row,SMILES,Potency
1,NC(=O)c1ccc2[nH]ccc2c1,inactive
2,Nc1nc(N)c2nc(CNc3ccc(C(=O)NC(CCC(=O)O)C(=O)O)cc3)cnc2n1 (stereo not given),inactive
3,CC1=C(C(=O)O)N2C(=O)[C@@H](NC(=O)C(N)c3ccccc3)[C@H]2SC1 (stereo not given in full),inactive
4,OCc1ccc(-c2nn(Cc3ccccc3)c3ccccc23)o1,inactive
5,Cc1ccc(S(=O)(=O)N[C@@H](Cc2ccccc2)C(=O)CCl)cc1,12 µM (active)
6,COc1cc2nc(N3CCCN(C)CC3)nc(NC3CCN(Cc4ccccc4)CC3)c2cc1OC,inactive
7,CCN(CC)CC#CCOC(=O)C(O)(c1ccccc1)C1CCCCC1 (stereo not given),inactive
8,NC(=O)c1cccc(N)c1,inactive
9,O=C(O)C1CCCN(CCC=C(c2ccccc2)c2ccccc2)C1 (stereo not given),inactive
10,COc1cc2ncnc(Nc3cccc(Cl)c3)c2cc1OC,inactive
11,CC1CC2C3CCC4=CC(=O)C=C[C@]4(C)[C@@]3(F)[C@@H](O)C[C@]2(C)[C@@]1(O)C(=O)CO (stereo not given in full),inactive
12,CCN(CC)CCn1c(=O)c(Cc2ccc(OC)cc2)nc2ccccc21,inactive
13,CCCCS(=N)(=O)CCC(N)C(=O)O (stereo not given),inactive
14,CCN1CCCC1CNC(=O)c1cc(S(N)(=O)=O)ccc1OC (stereo not given),inactive
15,CC(C)NCC(O)c1ccc(NS(C)(=O)=O)cc1 (stereo not given),inactive
